# Assay results from PubChem BioAssay (NCI).
# Values joined by “and” are separate entries in the source; they are usually repeats but may differ in a detail not shown here. Identical values can stand only once. This is part of a sample that, as a whole, favours compounds with a hit. Of some 79,000 tested, about 15% had one in any assay. A structure can be active in one record and inactive in another. Active and inactive are the calls of the source. No stated cut-off is given here; in the data, active means growth inhibition above about 70%; inactive means the rest.
# Assay: NCI Yeast Anticancer Drug Screen. Data for the sgs1 strain (AID 173);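 further: 0% = growth of vehicle-only control cultures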
# Details: S. cerevisiae sgs1 mutant, at 11.0 µM, stronger effect = higher value
# Procedure, shortened: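 Vehicle-treated cultures served as reference for growth inhibition of a yeast strain altered in DNA damage repair or cell cycle control after compound exposure.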
row,Compound,growth inhibition
1,C=C[C@H]1CN2CC[C@H]1C[C@@H]2[C@@H](O)c1ccnc2ccccc12,-6% (inactive)
2,O=c1c2ccccc2[se]n1-c1cccnc1,80% (active)
3,CC12CCC(C1)C(C)(C)C2OC(=O)c1ccccc1N (stereo unspecified),-24% (inactive)
4,OC1(c2ccccc2)CC2CCC(C1)N2CCCC(O)(c1ccccc1)c1ccccc1 (stereo unspecified),3% (inactive)
5,COC(=O)C(F)C(Br)C(=O)OC (stereo unspecified),98% (active)
6,CCCCCCCCCC[Se]C#N,13% (inactive)
7,CNCC(O)c1ccc(O)c(O)c1.[Pt].c1ccc([PH+](c2ccccc2)c2ccccc2)cc1.c1ccc([PH+](c2ccccc2)c2ccccc2)cc1,15% (inactive)
8,Nc1nc(N)c(-c2ccc(Cl)c(Cl)c2)c(CP(Cl)(Cl)(Cl)Br)n1,49% (inactive)
9,CC1CC(C)CC(C)C(O)/C(C#N)=C/C=C/CC(C2CCCC2C(=O)O)OC(=O)CC(O)C(C)C1 (stereo unspecified),98% (active)

# Same assay, conditions: S. cerevisiae sgs1 mutant, at 33.0 µM, stronger effect = higher value
row,Compound,growth inhibition
1,C=C[C@H]1CN2CC[C@H]1C[C@@H]2[C@@H](O)c1ccnc2ccccc12,-7% (inactive)
2,O=c1c2ccccc2[se]n1-c1cccnc1,96% (active)
3,CC12CCC(C1)C(C)(C)C2OC(=O)c1ccccc1N (stereo unspecified),-10% (inactive)
4,OC1(c2ccccc2)CC2CCC(C1)N2CCCC(O)(c1ccccc1)c1ccccc1 (stereo unspecified),38% (inactive)
5,COC(=O)C(F)C(Br)C(=O)OC (stereo unspecified),99% (active)
6,CCCCCCCCCC[Se]C#N,54% (inactive)
7,CNCC(O)c1ccc(O)c(O)c1.[Pt].c1ccc([PH+](c2ccccc2)c2ccccc2)cc1.c1ccc([PH+](c2ccccc2)c2ccccc2)cc1,86% (active)
8,Nc1nc(N)c(-c2ccc(Cl)c(Cl)c2)c(CP(Cl)(Cl)(Cl)Br)n1,74% (active)
9,CC1CC(C)CC(C)C(O)/C(C#N)=C/C=C/CC(C2CCCC2C(=O)O)OC(=O)CC(O)C(C)C1 (stereo unspecified),97% (active)

# Same assay, conditions: S. cerevisiae sgs1 mutant, at 100.0 µM, stronger effect = higher value
row,Compound,growth inhibition
1,C=C[C@H]1CN2CC[C@H]1C[C@@H]2[C@@H](O)c1ccnc2ccccc12,-6% (inactive)
2,O=c1c2ccccc2[se]n1-c1cccnc1,82% (active)
3,CC12CCC(C1)C(C)(C)C2OC(=O)c1ccccc1N (stereo unspecified),36% (inactive)
4,OC1(c2ccccc2)CC2CCC(C1)N2CCCC(O)(c1ccccc1)c1ccccc1 (stereo unspecified),89% (active)
5,COC(=O)C(F)C(Br)C(=O)OC (stereo unspecified),99% (active)
6,CCCCCCCCCC[Se]C#N,96% (active)
7,CNCC(O)c1ccc(O)c(O)c1.[Pt].c1ccc([PH+](c2ccccc2)c2ccccc2)cc1.c1ccc([PH+](c2ccccc2)c2ccccc2)cc1,97% (active)
8,Nc1nc(N)c(-c2ccc(Cl)c(Cl)c2)c(CP(Cl)(Cl)(Cl)Br)n1,92% (active)
9,CC1CC(C)CC(C)C(O)/C(C#N)=C/C=C/CC(C2CCCC2C(=O)O)OC(=O)CC(O)C(C)C1 (stereo unspecified),97% (active)

# Assay: NCI Yeast Anticancer Drug Screen. Data for the mlh1 rad18 strain (AID 175)
# Details: S. cerevisiae mlh1 rad18 strain growth inhibition; at 5.0 µM (retest, dose inferred, filed as 0.5); stronger effect = higher value
# Procedure, shortened: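 Inhibition values reflect reduced growth of mutant yeast versus vehicle-treated controls following compound exposure; the mutations affect DNA damage repair.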
row,Compound,growth inhibition
1,COC(COC(N)=O)C1=C(N2CC2)C(=O)C(C)=C(N2CC2)C1=O (stereo unspecified),76% (active)
2,Cc1nc(Cl)c(CBr)c(Cl)n1,50% (inactive)
3,O=C(O)c1ccccc1.[Ag],99% (active) and 40% (inactive)
4,CC(=O)[O-].O=C([CH-]C(=O)c1ccccc1)c1ccccc1.O=C([CH-]C(=O)c1ccccc1)c1ccccc1.[Sm+3],44% (inactive)
5,CC(C)(Br)C(=O)C(Br)Br,98% (active)
6,C=C[C@H]1CN2CC[C@H]1C[C@@H]2[C@@H](O)c1ccnc2ccccc12,2% (inactive)
7,O=c1c2ccccc2[se]n1-c1cccnc1,-14% (inactive)
8,[Pt].c1ccc(P(CCP(c2ccccc2)c2ccccc2)CCP(c2ccccc2)c2ccccc2)cc1,16% (inactive)
9,CC12CCC(C1)C(C)(C)C2OC(=O)c1ccccc1N (stereo unspecified),14% (inactive)
10,OC1(c2ccccc2)CC2CCC(C1)N2CCCC(O)(c1ccccc1)c1ccccc1 (stereo unspecified),-7% (inactive)
11,ClC1=C(Cl)C(Cl)(Cl)SS1,99% (active)
12,COC(=O)C(F)C(Br)C(=O)OC (stereo unspecified),94% (active)
13,c1ccc2c(NCCCCCCNc3c4ccccc4nc4ccccc34)c3ccccc3nc2c1,61% (inactive)
14,c1ccc2c(NCCCCCCCCNc3c4ccccc4nc4ccccc34)c3ccccc3nc2c1,91% (active)
15,CN(Cc1ccccc1)CC(O)c1ccc(Cl)cc1 (stereo unspecified),4% (inactive)
16,Br[C](Br)(Br)[Hg][c]1ccccc1,99% (active)
17,Cc1cc(N=Nc2ccccc2C)ccc1N,32% (inactive) and 35% (inactive)
18,C/C(=N\N=C(/[Se])N1CC2CCC(CC2)C1)c1ccccn1,64% (inactive)
19,CCCCCCCCCC[Se]C#N,51% (inactive)
20,CNCC(O)c1ccc(O)c(O)c1.[Pt].c1ccc([PH+](c2ccccc2)c2ccccc2)cc1.c1ccc([PH+](c2ccccc2)c2ccccc2)cc1,13% (inactive)
21,CCN(CC)CC.CCOc1ccc(NC(=O)N=C=[N-])cc1.[CH-]1CCCCC1.[CH-]1CCCCC1.[CH-]1CCCCC1.[Cl-].[Sn+4],99% (active)
22,N#Cc1ccc([Se]c2ccccc2)cc1,89% (active)
23,O=c1ssc(Cl)c1Cl,97% (active)
24,Nc1nc(N)c(-c2ccc(Cl)c(Cl)c2)c(CP(Cl)(Cl)(Cl)Br)n1,64% (inactive)
25,Cc1ccc(P(c2ccc(C)cc2)c2ccc(C)cc2)cc1,49% (inactive)
26,O=C(O)c1ccccc1[Se][Se]c1ccccc1C(=O)O,56% (inactive)
27,CC1CC(C)CC(C)C(O)/C(C#N)=C/C=C/CC(C2CCCC2C(=O)O)OC(=O)CC(O)C(C)C1 (stereo unspecified),98% (active)
28,CCC[CH2][Pb]([Cl])([CH2]CCC)[CH2]CCC,99% (active)
29,CNC(Cc1ccccc1)c1ccc(OC)c(OC)c1 (stereo unspecified),57% (inactive)
